Experimental findings from PubChem BioAssay (NCI) are described below.

Holding throughout (assay): NCI-60 one-dose screen, 48 h (100 = growth as untreated, 0 = no growth, -100 = all killed)
Common to all, as to settings: 10 µM unless noted

Assay [1] concerns SR leukemia.
Assay [2] deals with RPMI-8226 leukemia.
In assay [3] the test system is OVCAR-8 ovarian.
Assay [4] relates to OVCAR-5 ovarian.
The subject of assay [5] is OVCAR-4 ovarian.
Assay [6] concerns SK-OV-3 ovarian.
Assay [7] has as its system IGROV1 ovarian.
In assay [8] the test system is OVCAR-3 ovarian.
Assay [9] concerns HS 578T breast.
The test system of assay [10] is NCI/ADR-RES ovarian.
Assay [11] relates to T-47D breast.
Assay [12] relates to BT-549 breast.
In assay [13] the test system is MDA-MB-435 melanoma.
For assay [14], the system named is SW-620 colon.
Assay [15] has as its system MCF7 breast.
Assay [16] deals with HCT-116 colon.
The test system of assay [17] is HCC-2998 colon.
Assay [18] deals with KM12 colon.

Molecules are shown by their SMILES. This is part of a sample that, as a whole, favours compounds with a hit. Of some 83,000 tested, about 20% had one in any assay.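 Single-dose data. Exposure time 48 hours. Values below 10 considered active.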 Values without a mark were called inactive. Active and inactive are the calls of the source.

`CCOC(=O)c1c(NCC(=O)Nc2cccc([N+](=O)[O-])c2)sc2c1CCCC2`: the growth in assay [1] is 11.7%; in assay [2], -10.7% (active); in assay [3], -18.2% (active); in assay [4], -45.6% (active); in [5] it was -45.2% (active); in assay [6], -67.3% (active). The growth was -19.6% (active) in assay [7]; -39.7% (active) in [8]; -14.8% (active) in [9]; -36.7% (active) in assay [10]; -28.2% (active) in [11]; -57.3% (active) in assay [12]. The growth is -91.5% (active) in [13]; -2.82% (active) in [14]; -12.8% (active) in [15]; -21% (active) in assay [16]; -76.5% (active) in assay [17]; -20.4% (active) in assay [18].
On to `COc1ccc(N2C(=O)c3cc(OC)c(OC)cc3NC2SCc2ccccc2)cc1` (configuration not stated), for which the growth is 83.5% in assay [1]; 114% in assay [2]; 103% in assay [3]; 109% in assay [4]; 102% in assay [5]; 112% in assay [6]. Further, the growth is 102% in [7]; 125% in [8]; 125% in [9]; 99.7% in assay [10]; 98.5% in assay [11]; 106% in assay [12]. In addition, the growth was 107% in assay [13]; 114% in [14]; 96.3% in assay [15]; 100% in [16]; 121% in assay [17]; 108% in [18].
Regarding `Cc1ccc(-n2cc(/C=C/C(=O)c3ccc(S(C)(=O)=O)cc3)c(-c3ccc(S(C)(=O)=O)cc3)n2)cc1`, the growth in assay [1] is 44%; in assay [2], 92.3%; in assay [3], 97.5%; in assay [4], 98.3%; in assay [5], 109%; in assay [6], 105%. For the same compound, the growth in assay [7] was 69.2%; in [8], 75.9%; in assay [9], 103%; in assay [10], 64%; in assay [11], 105%; in [12], 91.5%. Besides, the growth was 31.4% in assay [13]; 64.9% in assay [14]; 64.8% in [15]; 53.4% in assay [16]; 107% in assay [17]; 59.5% in assay [18].
As to `COc1cc(CNC(=O)/C=C/c2ccccc2)ccc1OCC(=O)NO`, the growth was 97% in [1]; 102% in assay [2]; 98.2% in [3]; 102% in assay [4]; 108% in [5]; 98.9% in assay [6]. Besides, the growth in assay [7] is 98.1%; in [8], 104%; in [9], 109%; in assay [10], 96.1%; in assay [11], 99.6%; in assay [12], 107%. Also, the growth is 102% in [13]; 107% in assay [14]; 89.9% in [15]; 98.7% in assay [16]; 104% in [17]; 99.3% in assay [18].
For the compound `CCCC(=O)NC(c1cccnc1)c1ccc2c(C)ccnc2c1O` (configuration not stated), the growth in assay [1] is 41.2%; in assay [2] it was 32.1%; in [3], 21.1%; in [4], 32.3%; in assay [5], 11.2%; in assay [6], 19.7%. Moreover, the growth in [7] is 19.2%; in assay [8], 13.1%; in assay [9] it was 67.6%; in [10], 9.99% (active); in assay [11], 20.7%; in assay [12], 26.2%. Besides, the growth in [13] is 30.6%; in [14], 28.6%; in assay [15], -2.74% (active); in assay [16], 16.7%; in [17], 24%; in [18], 20%.
In the case of `Cc1nn(-c2ccccc2)cc1/C=N/Nc1nc(Nc2ccccc2)nc(Nc2ccc(S(N)(=O)=O)cc2)n1`, the growth in assay [1] is 33.6%; in assay [2], -23.1% (active); in assay [3], 18.2%; in assay [4], -13.2% (active); in assay [5] it was 14.9%; in [6] it was 50.5%. Further, the growth in [7] is 13.1%; in assay [8], -31.1% (active); in assay [9] it was 13.8%; in assay [10], 76.4%; in assay [11] it was 18.9%; in assay [12], 21.5%. Moreover, the growth is -31.8% (active) in [13]; -14.3% (active) in assay [14]; -69.9% (active) in assay [15]; -40.9% (active) in [16]; -17.2% (active) in assay [17]; 9.04% (active) in assay [18].
Consider `Oc1ccc(-c2nnc(SCc3ccc(O)c4ncccc34)o2)cc1`, for which the growth is 37.4% in assay [1]; 4.27% (active) in assay [2]; 15.9% in assay [3]; 27.1% in assay [4]; 9.9% (active) in assay [5]; -3.56% (active) in [6]. In addition, the growth in assay [7] is 3.93% (active); in [8], 6.01% (active); in assay [9], -0.346% (active); in [10] it was 7.18% (active); in [11], 11.1%; in assay [12], 12.8%. In addition, the growth in assay [13] was 12.3%; in [14] it was 16.3%; in assay [15], 2.57% (active); in [16] it was 7.61% (active); in [17], 22.5%; in assay [18] it was 9.65% (active).
`C#CCOc1ccc(C(Nc2ccc(Cl)cc2)c2nnnn2C2CCCCC2)cc1` (configuration not stated): the growth in assay [1] is 81%; in [2] it was 76.9%; in [3], 93.5%; in [4], 85.5%; in assay [5], 82.6%; in assay [6] it was 98.2%. Besides, the growth in assay [7] is 84.3%; in assay [8], 101%; in assay [9], 79.9%; in [10], 76.6%; in assay [11], 74.4%; in assay [12] it was 85.7%. In addition, the growth in assay [13] was 98%; in [14] it was 94.2%; in assay [15] it was 75.5%; in assay [16] it was 61.4%; in assay [17], 98.7%; in [18], 95.9%.
As to `CC1=CC(=O)CC(C)(C)[C@@]1(O)/C=C/C(C)=C\C(=O)O`, the growth is 0.555% (active) in [1]; -28.4% (active) in assay [2]; -11.9% (active) in assay [3]; -25% (active) in assay [4]; -15.9% (active) in assay [5]; -22% (active) in assay [6]. Besides, the growth in [7] was -12.5% (active); in [8], -19.5% (active); in assay [9] it was -8.17% (active); in assay [10], -15.6% (active); in [11], -22.7% (active); in assay [12] it was -22.4% (active). Moreover, the growth was -70.7% (active) in assay [13]; 0.826% (active) in assay [14]; -14.6% (active) in assay [15]; -34% (active) in assay [16]; -52.1% (active) in assay [17]; 3.82% (active) in assay [18].
